# Measured values reported in the supplement of paper PMC6555819.
# Experiments:
# Assay in all cases: PBM binding z-score (relative to random genomic background probes); higher = stronger binding; sequences stand for … in GC…GCGATTGACAGCGTAGAATGAAGG
# [1] = system: FXR:RXRa (NR concentration 270 nM, RXRa partner concentration 90 nM)
# Summary of the method: (§1)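 For binding z-scores, the reference was random background probes on custom Agilent 4×180K protein-binding microarrays. These arrays were incubated 1 h with ligand-free nuclear receptor dimers in PBS pH 7.4, 2% milk, 0.02% Triton X-100, 1 mM DTT, 0.2 mg/mL BSA and 0.4 mg/ml salmon testes DNA. Fluorescence was scanned after antibody detection of each partner (one per run) and regression-normalized.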
# [2] = system: LXRa:RXRa (NR concentration 270 nM, RXRa partner concentration 90 nM)
# Summary of the method: as §1
# [3] = system: LXRa homodimer (NR concentration 270 nM)
# Summary of the method: as §1
# [4] = system: LXRb:RXRa (NR concentration 270 nM, RXRa partner concentration 90 nM)
# Summary of the method: as §1
# [5] = system: LXRb homodimer (NR concentration 270 nM)
# Summary of the method: as §1
# [6] = system: PPARa:RXRa (NR concentration 270 nM, RXRa partner concentration 90 nM)
# Summary of the method: as §1
# [7] = system: PPARg:RXRa (NR concentration 180 nM, RXRa partner concentration 90 nM)
# Summary of the method: as §1
# [8] = system: PPARg:RXRa 270nM:90nM, anti-RXR (NR concentration 270 nM, RXRa partner concentration 90 nM)
# Summary of the method: as §1
# [9] = system: PPARg:RXRa 30nM:10nM, anti-RXR (NR concentration 30 nM, RXRa partner concentration 10 nM)
# Summary of the method: as §1
# [10] = system: PPARg:RXRa 90nM:30nM, anti-RXR (NR concentration 90 nM, RXRa partner concentration 30 nM)
# Summary of the method: as §1
Sequence,PBM binding z-score [1],PBM binding z-score [2],PBM binding z-score [3],PBM binding z-score [4],PBM binding z-score [5],PBM binding z-score [6],PBM binding z-score [7],PBM binding z-score [8],PBM binding z-score [9],PBM binding z-score [10]
TCATATAGGTAAAAGGTGAAACTCGGTGTGGTAA,2.3,2.26,0.259,2.39,0.198,5.64,9.08,8.59,8.64,9.69
TGCATGAGGTTAAAGATCAGGGAACGTGGCGTCG,3.2,2.84,0.267,1.84,0.579,3.89,4.03,4.6,2.43,4.38
ATCCAAAGGTCGTGAGGTGAGTATACAGAAAGGC,5.79,4.82,0.975,3.77,0.687,5.37,5.62,5.62,2.33,4.08
CGTCAAAGTTCAACTAAGGTAACGTAAAGCACGC,7.09,6.32,4.44,4.24,1.99,5.14,5.22,5.44,2.32,4.08
CTCGAAGGGTCGGTTGAGGTGAGTATACGGATAA,2.14,0.689,-0.0739,0.752,-0.256,1.37,0.221,0.4,0.00814,0.0401
CCTCGGAGGACAGAAGCTCAGAGCTGTCCGCTTT,-0.605,-0.517,-0.873,-1.16,-0.889,-1.83,-0.876,-1.61,-1.52,-1.69
TGAATGTGGTTAAAGATCAGGGAACGTGGCGTCG,-0.133,-0.264,0.0303,-0.186,0.696,0.692,1.33,2.69,1.45,2.47
TCTAGTTGGTCTCGGAGGTCACACACGACGGGTA,2.68,3,2.28,3.18,0.844,3.52,1.68,3.05,3.33,3.13
ATCTCTAGGTAAAGTTCCGTGAAAGATCGATAGA,0.524,0.229,0.166,0.245,0.829,0.649,0.291,0.898,0.751,0.543
GGGACTGGGGCAAAGCAGGTTACCATAAGGTTGG,0.776,0.705,0.405,1.24,1.22,2.6,3.59,3.37,0.646,2.33
TCTATTAGTTGATTAGGGCAATCGAAACAGCGGA,0.665,0.828,0.306,0.766,0.542,0.871,0.0917,2.06,3.7,2.93
TGAATGAGGTTATCAGATCAGGGAACGTTGCAAA,1.75,1.5,-0.39,1.18,-0.266,3.2,1.74,2.18,0.777,1.28
ATCGAAAGGTCGAGATGAGTATAGAGAAAGGGAA,3.74,3.2,0.146,2.54,0.748,4.2,2.56,2.97,0.989,2
TCTCGGAGGACACGGAGGTCAGAGCTTTCCAGAG,1.72,1.54,0.806,1.13,-1.06,2.22,0.548,1.54,1.85,1.75
ATATGTAGGTTAGCTGGGGTCACTCAGACTAGGC,4.47,5.35,1.4,4.08,1.05,5.03,5.15,5.18,2.81,4.46
CCTAGCAGGCCGATCTGGGTCACTCAAGGCTTGA,0.827,0.587,-0.575,0.613,-0.973,2.6,1.46,1.5,-0.37,0.546
TCTCGGGGGACACGAAGGTCAGAGCTTTCCAGAG,2.9,2.88,0.575,4.36,6.23,3.77,1.86,3.73,3.31,3.45
ACTATTAGTTGACTTAGGGCAACCGCTACGACGC,0.0697,0.317,-0.0272,-0.056,0.492,-0.0454,0.482,-0.131,0.1,-0.0911
TCTTGTAGATCAAGCAGGTTCAGAAAGCCTGAGT,0.0146,0.179,-0.177,0.301,-0.777,0.691,-0.504,1.16,2.45,1.72
AGAATGAGGTTAAGATCAGCGAAACAGAATACAT,2.2,1.69,-0.0518,1.54,-0.0572,3.72,2.3,2.38,0.794,1.74
ATATGTAGGTTAGCTGGGGTCATTAAGACTAGGC,4.6,5.39,2.55,4.58,1.38,5.13,5.69,4.89,2.49,4.2
CCTAGCAGGCCAGGGACACTCAAGCATTTCGCTT,-0.315,-0.301,-0.372,-0.68,-0.928,-0.453,0.0348,-0.505,-0.943,-0.701
CGAACTAGGTCATTGACAGGAAAGTGAATAGTAA,4.94,2.6,0.115,2.01,-0.078,4.67,7.36,6.32,3.65,5.55
GCAGACAGGTGGAACGCAGGTAACTCAGGGTGGC,-0.427,-0.547,-0.822,-0.84,-1.13,-0.427,0.342,-0.6,-0.85,-1.06

Sequence,PBM binding z-score [1],PBM binding z-score [2],PBM binding z-score [3],PBM binding z-score [4],PBM binding z-score [5],PBM binding z-score [6],PBM binding z-score [7],PBM binding z-score [8],PBM binding z-score [9],PBM binding z-score [10]
AGTCAAAGTTCAGGATGAGGTAACGTAAAGCACG,4.14,3.93,1.07,2.02,0.238,3.58,4.66,4.92,2.26,3.84
TCTTGTAGATCAAAGGTTAAGCAAGCCGAAGCCT,1.32,2.21,0.224,2.12,-0.28,5.08,8.51,8.42,9.42,9.87
GCTGCTAGGTCACGTTGGTCAGCTAACGGGTACG,3.59,2.38,0.0398,1.73,-0.378,3.5,3.91,3.87,1.1,2.79
GCGCCTGGGGCAAAGCAGGTTACCATAAGGTTGG,0.19,-0.148,-0.679,-0.341,-1.26,0.474,0.0826,-0.405,-0.693,-0.771
CTCGAAAGGTCGGTTGAGGTGAGGATACGGATAA,3.07,1.84,-0.0492,1.43,-0.104,2.68,0.677,1.09,0.294,1.02
ATCTCTAGGTAAAGATAGGTCAGTGAATGCAAAT,0.743,5.46,1,2.53,0.609,1.87,0.963,1.24,0.668,0.741
TCATATAGGTAAAAAGTGAAAGTCGGTGTGGTAA,1.13,1.01,0.0735,0.858,-0.108,2.62,3.5,5.44,5.22,5.77
CTCGAAAGGTCGTGCTCAGGTGAGAATACCAAAC,5.2,3.74,0.081,3.51,0.321,4.86,2.81,3.77,1.19,2.44
GCTAGCAGGCTATTTGGGTCACTCAATGACGGGC,0.127,0.137,-0.259,0.255,-0.646,2.16,1.11,1.36,-0.338,0.706
AGTCAAAGTTTACTAGGTAACGTAAGATTCAGCT,-0.0676,0.666,0.138,0.287,0.0239,2.28,3.46,3.72,1.13,2.53
GGAACGAGTGCAAAGTTGATAGCATCTGTCGACG,0.106,-0.0741,-0.379,-0.315,-0.482,1.8,2.13,3.33,0.95,3.02
ACTAGTTGGTCAGGTGAGGTCACACACAATTCGG,3.87,3.4,2.65,3.35,0.501,3.83,2.36,2.68,0.906,1.88
CCAGGCAGGTGAGAAGGTAACTCAGCCTCGATTA,-0.311,-0.32,-0.49,-0.277,-0.875,0.473,0.238,0.813,-0.448,0.0901
AGAATGAGGTTAAGGTCAGGGAAACAGAATACAT,5.36,4.12,0.675,3.93,0.526,5.21,5.25,5.04,2.44,4.29
CCTGACGGGTCACTGACAGGTTATAGCATTTGGA,4.19,3.46,0.214,2.64,-0.319,4.19,2.56,2.71,0.481,1.8
ATATGTAGGTTCAGGGTCATTCAGGTTGGTTCGC,4.82,4.56,2.81,4.44,1.46,5.2,7.3,7.14,6,7.46
CCTAGTTGGTCAGGAGGTAACACACCGGATATGA,0.273,0.0725,0.325,0.204,-0.0466,0.433,0.902,1.08,0.0146,0.419
GCTCTGAGGACAAGGTCAGAGCTTTGTCCGTAGA,1.69,1.56,-0.176,1.45,-0.782,2.3,1.02,2.06,0.095,1.22
CGAACTAGATCATCCAGGACAGTGAATACATTGA,0.155,-0.152,0.195,-0.18,0.286,-0.169,0.554,-0.19,0.138,-0.219
ATGTGTAGGTTAAGGGTCATTCAGGTTGGTTCGC,5.28,4.85,3.49,4.71,2.56,5.72,9.4,8.54,9.74,9.9
TCTAGCAGGCCAGAGGGTCACTCAGGAGGTACGG,1.25,1.15,-0.544,0.792,-1.23,2.35,1.43,2.66,2,2.55
TAGCCTAGGTCAGATCGGGCCAGCATACGCTATA,2.37,0.982,-0.589,0.386,-0.807,1.52,0.739,0.901,-0.0521,0.135
ACTTACGGGTCAACGCGGTTATAGCACGCGTATA,6.63,4.76,0.698,4.08,0.727,5.52,4.9,5.47,1.84,4.14
CGTCCAAGGTCAGAGAGGTCAGTGCATGCCGAGT,5.87,4.93,3.33,4.41,0.554,4.76,3.48,4.37,0.807,2.76
